Read-out in assay [1]: Cytochrome P450 3A4 (Homo sapiens) (UniProt P08684)
The assay is described as follows: CLD_CYP3A4_48hr: CellzDirect (CLD) Gene Expression Assay for xenobiotic metabolism (CYP3A4) at 48 hours (AID 2283698). Put shortly:
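CYP3A4 induction read by qNPA chemiluminescence after 48 h, with fresh dosing solutions on consecutive days, in cultured human hepatocytes (two donors). Vehicle 0.2% DMSO as baseline; microscopy-based cytotoxicity annotated yes/no alongside data.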

Read-out in assay [2]: Broad substrate specificity ATP-binding cassette transporter ABCG2 (Homo sapiens) (UniProt Q9UNQ0)
The assay is described as follows: CLD_ABCG2_48hr: CellzDirect (CLD) Gene Expression Assay for ABC Transporter (ABCG2) at 48 hours (AID 2283704).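 As to AC50: potency for induction of ABCG2 mRNA above the DMSO baseline.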 Put shortly: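 ABCG2 transcript measured at 48 h by quantitative nuclease protection (chemiluminescent) and fitted for increase relative to 0.2% DMSO. Hepatocyte cultures from separate donors got fresh compound daily over two days; morphology annotated cytotoxicity.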

Read-out in assay [3]: organic anion transporter (SLCO1B1), SLCO1B1 (gene 10599)
Kind of assay: CLD_SLCO1B1_48hr: CellzDirect (CLD) Gene Expression Assay for organic anion transporter (SLCO1B1) at 48 hours (AID 2283707). Put shortly: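 SLCO1B1 transcript quantified by qNPA with chemiluminescent readout after 48 h of once-daily chemical exposure. Cultured human primary hepatocytes came from two donors, with 0.2% DMSO vehicle; positive-direction fitting against DMSO, cytotoxicity flagged by morphology.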

Read-out in assay [4]: alkyl and aryl transferase (GSTA2), GSTA2 (gene 2939)
Kind of assay: CLD_GSTA2_48hr: CellzDirect (CLD) Gene Expression Assay for alkyl and aryl transferase (GSTA2) at 48 hours (AID 2283708).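 Also: active means mRNA induction above DMSO vehicle baseline.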 Put shortly:
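GSTA2 mRNA quantified by qNPA chemiluminescence in human primary hepatocyte lysates after 48 h of daily fresh chemical dosing. Increases fitted against 0.2% DMSO vehicle baseline; cytotoxicity from morphology annotated yes/no.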

Read-out in assay [5]: sulfotransferase (SULT2A), SULT2A1 (gene 6822)
The assay is described as follows: CLD_SULT2A_48hr: CellzDirect (CLD) Gene Expression Assay for sulfotransferase (SULT2A) at 48 hours (AID 2283710).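 Also: hits raise SULT2A1 transcript above the 0.2% DMSO vehicle baseline.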 Put shortly: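 SULT2A1 transcript measured by qNPA chemiluminescence in human primary hepatocyte cultures after 48 h, with fresh dosing solutions on two consecutive days; gain-of-signal fitting against 0.2% DMSO vehicle; cytotoxicity annotated from phase-contrast morphology.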

Assay [6] is described as follows: CEETOX_H295R_MTT_cell_viability: Viability Assessment in the CeeTox HT-H295R MTT Assay (AID 2283718; active = hit-call score of the fitted dose curve at least 0.9, where 1 is the maximum; inactive = score below 0.9). Put shortly:
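Human H295R adrenal cells, prestimulated 48 h with 10 uM forskolin, were exposed 48 h to chemicals in 0.1% DMSO. Viability was measured in the same wells by MTT (0.5 mg/ml, 4 h, 37 C), absorbance 570/650 nm, as percent of controls.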

Assay [7] can be described thus: CLD_ACTIN_48hr: CellzDirect (CLD) Gene Expression Assay for Baseline Control (Actin) at 48 hours (AID 2283702). Put shortly: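 Background-control actin mRNA read by qNPA chemiluminescence at 48 h. Human hepatocyte cultures from two donors received fresh multi-concentration chemical doses daily for two days; 0.2% DMSO served as vehicle baseline.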
Read-out in assay [8]: glucuronosyltransferase (UGT1A1), UGT1A1 (gene 54658)
The assay is described as follows: CLD_UGT1A1_48hr: CellzDirect (CLD) Gene Expression Assay for glucuronosyltransferase (UGT1A1) at 48 hours (AID 2283709).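 Also: actives increase expression relative to DMSO so potency refers to induction.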 Put shortly: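 Quantitative nuclease protection assay (chemiluminescent) for UGT1A1 mRNA at 48 h in human hepatocyte cultures from two donors, redosed daily with fresh solutions. Induction fitted relative to 0.2% DMSO; phase-contrast morphology annotated cytotoxicity.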

Read-out in assay [9]: xenobiotic metabolism (CYP1A2), CYP1A2 (gene 1544)
Kind of assay: CLD_CYP1A2_48hr: CellzDirect (CLD) Gene Expression Assay for xenobiotic metabolism (CYP1A2) at 48 hours (AID 2283703). Put shortly: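 Cytotoxicity was flagged yes/no from morphology, while CYP1A2 transcript induction was detected by qNPA chemiluminescence after a 48-hour exposure. Human primary hepatocyte cultures from separate donors received fresh dosing solutions daily over two days, with 0.2% DMSO as vehicle and baseline.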

Read-out in assay [10]: HMG-CoA synthase (HMGCS2), HMGCS2 (gene 3158)
The assay is described as follows: CLD_HMGCS2_48hr: CellzDirect (CLD) Gene Expression Assay for HMG-CoA synthase (HMGCS2) at 48 hours (AID 2283711). Put shortly:
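mRNA induction read by qNPA chemiluminescence, 48 h after dosing. Cultured primary human liver cells (two donor preparations) received fresh compound daily over two days against 0.2% DMSO vehicle; morphology-based cytotoxicity noted alongside.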

Assay [11] can be described thus: Tanguay_ZF_120hpf_ActivityScore_legacy: (Legacy) Oregon State University Tanguay Lab 120 Hour Post-fertilization zebrafish Assay Score for Activity (AID 2283742).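 As to AC50: dechorionated Tropical 5D wild-type zebrafish embryos held singly per well.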 Put shortly:
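Dechorionated 5D embryos, one per well, static exposure 6–120 hpf, 28C, sealed and dark; final DMSO 0.64% (vol/vol). Brightfield binary scoring of mortality plus 18 endpoints; gain-of-signal fit versus DMSO baseline.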

Read-out in assay [12]: Cytochrome P450 2B6 (Homo sapiens) (UniProt P20813)
The assay is described as follows: CLD_CYP2B6_48hr: CellzDirect (CLD) Gene Expression Assay for xenobiotic metabolism (CYP2B6) at 48 hours (AID 2283699).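 Also: actives raise transcript level above DMSO so potency reflects induction.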 Put shortly: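 CYP2B6 transcript induction, read by quantitative nuclease protection (S1 digestion, chemiluminescent detection) 48 h after dosing, is fitted upward against 0.2% DMSO. Cultured human liver primary cells, two donor preparations, received fresh chemical daily over multiple concentrations.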

Assay [13] is described as follows: STM_H9_OrnithineISnorm_perc: Stemina devTOX quickPredict H9 human embryonic stem cell (hESC)-based Assay for Ornithine (ORN) Metabolite Biomarker, Normalized (AID 2283712; active = hit-call score of the fitted dose curve at least 0.9, where 1 is the maximum; inactive = score below 0.9;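 also: ornithine released into spent medium during last day measured by mass spectrometry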). Put shortly:
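Ornithine secreted by H9 hESCs after 72h compound treatment (daily media/compound renewal) was quantified in final-day media by UPLC-HRMS. Values are isotope-standard-normalized, expressed relative to 0.1% DMSO, fitted in positive direction.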

Assay [14] is described as follows: STM_H9_OrnCyssISnorm_ratio: Stemina devTOX quickPredict H9 human embryonic stem cell (hESC)-based Assay for Ornithine (ORN):Cystine (CYSS) Ratio (AID 2283714). Put shortly:
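UPLC-HRMS of spent media: ORN/CYSS ratio of internal-standard-normalized percentages, DMSO (0.1%) baseline. Pluripotent H9 hESCs, 72h exposure, daily re-dosing with fresh media; last 24h media collected.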

Read-out in assay [15]: xenobiotic metabolism (CYP1A1), CYP1A1 (gene 1543)
The assay is described as follows: CLD_CYP1A1_48hr: CellzDirect (CLD) Gene Expression Assay for xenobiotic metabolism (CYP1A1) at 48 hours (AID 2283705). Put shortly: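 CYP1A1 transcript measured by quantitative nuclease protection (chemiluminescent) 48 h after two daily treatments of human hepatocyte cultures, versus 0.2% DMSO. Morphology-based cytotoxicity flags accompany data; two donor preparations used.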

Inconclusive results are not listed. Active and inactive are the calls of the source. The calls were made as follows, unless noted: active = hit-call score of the fitted dose curve at least 0.9, where 1 is the maximum; inconclusive = response in the unintended direction; inactive = score below 0.9.

Chain of Cytochrome P450 3A4 (Homo sapiens) (P08684 whole entry, looked up): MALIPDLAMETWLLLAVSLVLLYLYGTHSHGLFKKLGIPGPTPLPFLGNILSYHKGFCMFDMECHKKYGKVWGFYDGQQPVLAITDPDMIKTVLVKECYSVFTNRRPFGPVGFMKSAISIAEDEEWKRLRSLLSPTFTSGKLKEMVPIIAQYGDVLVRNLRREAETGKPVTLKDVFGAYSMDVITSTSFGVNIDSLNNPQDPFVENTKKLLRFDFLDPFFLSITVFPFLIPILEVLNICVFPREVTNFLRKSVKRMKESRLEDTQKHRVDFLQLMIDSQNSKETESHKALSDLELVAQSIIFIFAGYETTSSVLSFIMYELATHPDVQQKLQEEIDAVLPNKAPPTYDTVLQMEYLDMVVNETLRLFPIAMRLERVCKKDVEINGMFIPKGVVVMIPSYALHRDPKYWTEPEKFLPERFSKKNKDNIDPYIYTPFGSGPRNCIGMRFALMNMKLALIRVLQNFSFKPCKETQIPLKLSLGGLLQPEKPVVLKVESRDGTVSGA
Chain of Broad substrate specificity ATP-binding cassette transporter ABCG2 (Homo sapiens) (Q9UNQ0 whole entry, looked up): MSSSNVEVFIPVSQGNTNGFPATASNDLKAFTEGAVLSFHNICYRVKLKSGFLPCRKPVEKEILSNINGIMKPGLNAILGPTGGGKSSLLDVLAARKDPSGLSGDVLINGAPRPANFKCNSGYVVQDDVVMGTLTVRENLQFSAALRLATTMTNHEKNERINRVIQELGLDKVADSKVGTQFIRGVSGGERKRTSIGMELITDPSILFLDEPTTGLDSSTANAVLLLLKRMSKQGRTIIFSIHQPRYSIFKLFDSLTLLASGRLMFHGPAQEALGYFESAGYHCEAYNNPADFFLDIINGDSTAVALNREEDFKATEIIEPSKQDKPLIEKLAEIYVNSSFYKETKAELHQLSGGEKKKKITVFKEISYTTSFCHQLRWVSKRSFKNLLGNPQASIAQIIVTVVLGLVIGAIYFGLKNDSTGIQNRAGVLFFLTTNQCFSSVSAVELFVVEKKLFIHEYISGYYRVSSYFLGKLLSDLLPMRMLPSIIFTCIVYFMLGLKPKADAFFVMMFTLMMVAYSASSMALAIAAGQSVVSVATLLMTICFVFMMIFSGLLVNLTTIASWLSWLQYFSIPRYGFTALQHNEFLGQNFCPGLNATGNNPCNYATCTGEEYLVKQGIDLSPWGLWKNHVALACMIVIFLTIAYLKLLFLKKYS

With `Nc1cnn(-c2ccccc2)c(=O)c1Cl`, the compound was called inactive in [1], in assay [2], in assay [3], in assay [4], in assay [5] and in [6].
As to `CN=C=S`, the compound was classed as inactive in [1], in assay [7], in [2], in assay [4] and in assay [8].
For orientation: AC50 means the midpoint of the concentration-response curve, whichever way the signal moves. Regarding `COC(=O)NC(=S)Nc1ccccc1NC(=S)NC(=O)OC`, the AC50 in [1] was 3.45 µM (active); in assay [9], 15.7 µM (active). The compound was called inactive in assay [7], in assay [2], in assay [3], in [4], in assay [8] and in assay [5]. Besides, the outcome in assay [10], in assay [6] and in [11] was inactive.
Consider `CC1(C)CON(Cc2ccccc2Cl)C1=O`, for which the AC50 in assay [1] is 5.13 µM (active); in assay [12] it was 3.23 µM (active); in [14] it was 68.8 µM (active). Moreover, the outcome in [9], in assay [8], in assay [5], in [13] and in assay [6] was inactive.
As to `COCC(C)N(C(=O)CCl)c1c(C)csc1C` (stereo unspecified), the result in assay [2], in assay [15], in assay [3] and in assay [8] was inactive. Besides, the results for the AC50 in assay [4] and in assay [11] were 32.1 µM (active) and 29.2 µM (active), respectively.
For `N#Cc1c[nH]cc1-c1cccc2c1OC(F)(F)O2`, the result in assay [1] and in assay [8] was inactive. In addition, the AC50 was 2.54 µM (active) in assay [12]; 2.37 µM (active) in assay [9]; 31.8 µM (active) in assay [15]; 38.3 µM (active) in assay [13]; 32.8 µM (active) in assay [14].
`CC1(C)C(C=C(Cl)Cl)C1C(=O)OC(C#N)c1cccc(Oc2ccccc2)c1` (stereo unspecified): the AC50 is 6.03 µM (active) in assay [8] and 1.14 µM (active) in [11]. In addition, the compound was classed as inactive in [5], in [13], in assay [14] and in [6].
With `Cc1ccc(N=CN(C)C=Nc2ccc(C)cc2C)c(C)c1`, the values for the AC50 in assay [2] and in assay [15] were 17.4 µM (active) and 5.87 µM (active), respectively. The outcome in [4] and in assay [11] was inactive.
For the compound `C=CCOC(=O)C(C)(C)OC(=O)c1cc(-n2c(=O)cc(C(F)(F)F)n(C)c2=O)ccc1Cl`, the AC50 in [1] is 2.79 µM (active). The result in assay [7], in assay [2], in assay [15], in assay [4], in [8] and in assay [11] was inactive.
For `CCCN(CC)CC1COC2(CCC(C(C)(C)C)CC2)O1` (stereo unspecified), the AC50 is 2.82 µM (active) in [1], 3.97 µM (active) in assay [15], 0.0474 µM (active) in assay [5] and 1.3 µM (active) in assay [14]. For the same compound, the outcome in assay [12], in assay [2], in assay [4], in assay [8], in [10] and in assay [13] was inactive. The compound was called inactive in assay [6].

Source of the values: PubChem BioAssay (EPA / NIEHS).
